# BCR signal inh: chronic active BCR signaling inhibition; ABC-DLBCL IkBa-CBG/CBR reporter, luminescence ratio, 4 h; Potency, µM (series often up to 46.1 µM), without a hit: at the top dose activity change, negative = inhibition, actives largely listed as inhibitors; 340,000 tested, 0.05% active; AID 493014; active = well fitted inhibition curve with a large enough effect in the signal ratio, with a control signal flat, not every such curve was filed as active; inconclusive = small, poorly fitted or top-dose-only effect, or effect the other way, or a change in a side signal; the % refers to the signal ratio;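 note: potency is the fitted concentration of half-maximal effect; plate controls were basal doxycycline-induced cells for no effect and cells given 10 µM MG132 for full effect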
#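 Doxycycline induced both beetle luciferases in TMD8 lymphoma cells; IKK-driven degradation limits the IkappaBalpha-fused green signal, while red luminescence normalises for cell number and nonspecific effects. Compounds tested up to 46 uM, 4 hrs.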
# SW480 rereplic: induces DNA re-replication in SW480 colon adenocarcinoma cells; SW480 DNA re-replication, Hoechst DNA content imaging, 48 h; Potency, µM (highest dose often 46.1 µM), without a hit: at the highest dose re-replication activation, hits mostly activators; 340,000 tested, 1.8% active; AID 624297; note: potency is the fitted concentration of half-maximal effect; % of control where 0% means no effect; nearly all actives have a fitted effect of over 55% in size
#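 Compounds, transferred as 23 nL by pin tool, were incubated with cells for 48 hr; DNA content per nucleus was then quantified by Hoechst staining and fluorescence plate imaging.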
# MCF10A rerep: inducers of DNA re-replication in MCF 10A breast cells; MCF 10A DNA re-replication, Hoechst nuclear intensity, 48 h; Potency, µM (titrated, usually from 46.1 µM), without a hit: at the highest dose activity, positive = re-replication, actives largely listed as activators; 350,000 tested, 2.9% active; note: potency is the fitted concentration of half-maximal effect; % of control where 0% means no effect; nearly all actives have a fitted effect of over 50% in size
# DT40 TDP1 CPT: DT40-hTDP1 cell growth loss with CPT | Potency, µM (series often up to 46.2 µM), without a hit: at the highest dose activity change, negative = growth inhibition, hits mostly inhibitors | chicken DT40 Tdp1-/-;hTDP1 cells + 20 nM CPT, ATP luminescence, 48 h | AID 686979 | 420,000 tested, 12% active; note: potency is the fitted concentration of half-maximal effect; % is set by controls: 0 for no effect and ±100 for the full control effect; nearly all actives have a fitted effect of over 55% in size
#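 Chicken DT40 Tdp1-/- cells complemented with human TDP1, 400 cells/well, exposed to compounds plus 20 nM camptothecin for at least 48 h at 37 C; viability read as ATP content by CellTiter-Glo luminescence.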
# IL-1B inflam inh: inflammasome signaling inhibition, IL-1 beta readout | THP-1 LPS/ATP IL-1B secretion, AlphaLISA, 16 h; stronger effect = lower value | activity change, % at 57.5 µM | 360,000 tested, 4.7% active | AID 743279; in the data active = activity change below about -50%; inconclusive = mostly about -30% to -49%; note: % is set by controls: 0 for no effect and ±100 for the full control effect
#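 THP-1 cells pretreated 1 hr with compounds (up to 57.5 uM final), then stimulated with LPS (250 ng/mL final) plus ATP (1.25 mM final); secreted IL-1B measured by AlphaLISA after 16 hr, decreased signal indicating inhibition.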
# DT40 TDP1 no CPT: qHTS for Inhibitors of human tyrosyl-DNA phosphodiesterase 1 (TDP1): qHTS in cells in absence of CPT; DT40 Tdp1-/- hTDP1 cells, no CPT, ATP luminescence, 48 h; Potency, µM (doses to about 46.2 µM), for the others: top-dose activity change, negative = growth inhibition, actives largely listed as inhibitors; 420,000 tested, 15% active; AID 686978, 2013; note: potency is the fitted concentration of half-maximal effect; % is set by controls: 0 for no effect and ±100 for the full control effect; nearly all actives have a fitted effect of over 55% in size
#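 Readout: luminescence from CellTiter-Glo after 30 min in the dark at RT. Cells: DT40 Tdp1-/- with stable hTDP1, 400/well. Exposure: compounds alone, ≥48 hr, 37 °C.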
# * marks the source's active call; other numbers are inactive results; ? = inconclusive; nt = not tested or not shown; [ ] = dose if it differs, or a comment. Sampled rows, rich in hits. Any-hit rate of the full collection: about 19%. Unless noted, calls come from the whole dose curve; as a rule, active = well fitted curve in the direction sought with a large enough effect; inconclusive = small, poorly fitted or top-dose-only effect, or another doubt; inactive = no such curve, though single readings can be large; an effect the other way counts as inactive or inconclusive.
SMILES,BCR signal inh,SW480 rereplic,MCF10A rerep,DT40 TDP1 CPT,IL-1B inflam inh,DT40 TDP1 no CPT
O=C1CCN(Cc2ccccc2)S(=O)(=O)c2ccccc21,0.3%,-6.2%,7.0%,29.1µM*,2.5,?
COc1ccc(Cl)cc1C(=O)Nc1ccc(NC(=O)C(C)C)cc1,?,3.9%,?,18.4µM*,-59.8*,18.4µM*
CCn1c(=O)cc(SCC(=O)N2CCN(c3ccccn3)CC2)c2ccccc21,16.4µM*,-2.2%,9.6%,2.1%,-14.4,?
Cc1ccc(Oc2nnc(-c3ccc(C)cc3)c3ccccc23)cc1,2.2%,-0.8%,-2.4%,20.6µM*,14.2,14.6µM*
CC(=O)Oc1c(-c2ccco2)oc2ccccc2c1=O,?,16.4µM*,?,-17.7%,-81.9*,-29.5%
O=c1c2ccccc2n(Cc2cccc(F)c2)c(=O)n1C1CCCC1,4.6%,-1.9%,?,?,16.0,23.1µM*
COc1ncc2nc(-c3cc(F)cc(F)c3)c(=O)n(CCC#N)c2n1,nt,nt,nt,-1.1%,nt,-24.0%
CCN(CC)S(=O)(=O)c1ccc2c(c1)N(CC(=O)Nc1c(C)cccc1C)C(=O)CO2,nt,nt,nt,2.3%,nt,-3.2%
CCN(c1ccccc1)c1nnc(NC(=O)Nc2cccc(C(F)(F)F)c2)s1,nt,nt,nt,-22.0%,nt,-24.0%
CC(C)CN(CC(C)C)c1nn[nH]n1,nt,-2.9%,-47.8%,13.8%,10.3,-16.9%
CC1Cc2nc(SCC(=O)NCC3CCCO3)n(Cc3ccccc3)c(=O)c2S1 (stereo not drawn),8.1%,-10.4%,-2.8%,1.3%,-10.3,-15.5%
O=C(Cn1c2[n+](c3ccc(C(F)(F)F)cc31)CCCCC2)Nc1ccc(Br)cc1,7.6%,-4.8%,2.9%,5.3%,0.0,4.5%
C/C(=N\NC(=S)Nc1ccc(C)cc1)c1cccc(N)c1,?,-1.3%,13.2%,?,33.8,?
O=C(c1ccc(OCCN2CCCCC2)cc1)c1c(-c2ccc(O)cc2)sc2cc(O)ccc12,0.6%,2.9%,?,?,11.3,16.8µM*
Cc1nn(C)c(C)c1S(=O)(=O)N(CC(=O)N1CCc2ccccc2C1)c1ccc(C(C)C)cc1,8.0%,-16.9%,17.4%,?,-11.8,?
COCCNc1c2c(nc3ccccc13)CCC2,-0.3%,1.6%,-1.4%,-20.4%,-13.5,?
COc1cccc(NC2=C(Cl)C(=O)OC2OC(=O)c2ccco2)c1 (stereo not drawn),?,?,14.1µM*,11.6µM*,?,14.6µM*
O=C1CSC(c2cccc([N+](=O)[O-])c2)N1CCc1ccccc1 (stereo not drawn),0.8%,1.0%,9.2%,-4.6%,-16.5,-11.4%
COc1cc(/C=N\Nc2ccc([N+](=O)[O-])cc2)ccc1OCC(=O)Nc1ccc(C)c(C)c1,7.0%,20.6µM*,5.8µM*,?,54.6,18.4µM*
COc1ccccc1NCC(=O)N/N=C/c1c(O)ccc2ccccc12,?,3.26µM*,?,5.8µM*,170.9,2.91µM*
CCOc1ccc(OCCNC(=O)c2cc(C3CC3)nc3c2cnn3C(C)C)cc1,?,2.2%,18.2%,16.4µM*,?,5.17µM*
COc1ccc(-n2c3c(cc(-c4nc(-c5ccc(Cl)cc5)cs4)c2=O)C(=O)CC(C)(C)C3)cc1,nt,nt,nt,13.1%,nt,-10.7%
CCOC(=O)C1(Cc2ccc(Cl)cc2)CCN(C(=O)CCc2ccncc2)CC1,5.4%,?,19.3%,-18.1%,?,13µM*
CCOC(=O)c1c(SC)n(-c2ccccc2)c(=S)n(-c2ccccc2)c1=O,-1.5%,-7.0%,7.8%,-2.2%,15.2,-5.4%
O=C(Nc1ccccc1N1CCCC1)c1cccc(Cl)c1Cl,-0.8%,14.5%,4.9%,-26.1%,16.1,?
SMILES,BCR signal inh,SW480 rereplic,MCF10A rerep,DT40 TDP1 CPT,IL-1B inflam inh,DT40 TDP1 no CPT
CCC(=NCCc1c(C)[nH]c2ccccc12)C1=C(O)CC(c2ccccc2)CC1=O (stereo not drawn),-2.0%,10.3µM*,4.11µM*,4.11µM*,?,2.91µM*
CC1CCN(C(=O)CN2C(=O)C(=O)N(C)C2=O)c2ccccc2S1 (stereo not drawn),?,-16.7%,-1.1%,-11.6%,-0.6,-0.6%
Cc1ccc2nc(CC(O)(c3ccccc3)c3ccccc3)ccc2c1,nt,nt,nt,?,35.0,20.6µM*
Cc1nnc(NC(=O)CC(CN(C)S(=O)(=O)c2ccccc2)c2ccccc2)s1 (stereo not drawn),17.7%,-4.5%,1.4%,-14.0%,6.3,-21.2%
NC(Cc1c[nH]c2ccccc12)C(=O)O (stereo not drawn),nt,nt,nt,-71.5%,nt,?
COc1ccc(-c2c(-c3ccc(C#N)cc3)oc(=O)c3cc(OC)c(OC)cc23)cc1,0.4%,-9.5%,?,?,-8.0,16.4µM*
N#Cc1ccccc1Cn1c(=O)n(C2CCCC2)c(=O)c2ccccc21,9.6%,10.1%,12.2%,16.4µM*,-18.3,18.4µM*
COc1ccc(C(=O)CSc2nnc(CC(=O)Nc3ccccc3OC)n2C)cc1,-2.1%,-7.7%,-3.1%,-1.2%,7.2,?
CC(C)(C)NC(=O)C(c1cccc2ccccc12)n1c(=O)c(-c2cc3ccccc3[nH]2)nc2ccccc21 (stereo not drawn),nt,nt,nt,?,138.2,?
CC(C)N(C)c1ncnc2c1ncn2[C@H]1CN(CCc2ccccc2)C[C@@H](CO)O1,nt,nt,nt,?,-18.0,?
COc1ccc(/C=C/c2cc(=O)c3cc(Cl)ccc3o2)cc1,-11.3%,?,20.6µM*,?,-10.2,20.6µM*
CCOCCCNC(=O)c1cc2c(=O)[nH]c3ccccc3c2s1,1.3%,0.4%,2.2%,-14.6%,?,-22.0%
COc1cc2c(cc1C(F)(F)F)N(C(=O)Nc1cc(F)cc(-c3cccnc3)c1)CC2,nt,nt,nt,4.47µM*,nt,3.55µM*
O=C(COc1ncnc2sccc12)NC1CCCCC1,3.7%,-57.8%,-2.4%,1.5%,33.3,-1.8%
CCCCNc1c(-c2ccc(OC)c(SC(C)CC)c2)nc2ccc(Cl)cn12 (stereo not drawn),3.6%,11.3%,20.6µM*,25.9µM*,-66.2*,25.9µM*
